PubChem BioAssay AID1159580 (chemical genetic matrix, 2015)
Counter-ions that a name gives are not always drawn. In all, about 5,500 compounds went through this assay and about 2,000 (36%) were called active. Roughly 18% stayed inconclusive and do not appear here. Cut-off read from the data, not from the text of the source: active = normalized growth mostly below about 0.91 (no sharp cut-off); inconclusive = no clear call, values can overlap the other calls; inactive = mostly above about 0.92. Some of the results follow. Where a SMILES comes first, the peptide text is derived from it. The star is where a group is joined. Tfa = O=C(C(F)(F)F)*

Experiment: chemical genetic growth profiling, strain panel (AID 1159580);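 note: tested at 20 µM; growth read once vehicle control cultures reached saturation at 30 °C; 1 = growth at the plate median or of vehicle wells; lower values mean less growth of the strain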
Conditions: S. cerevisiae deletion strains, growth OD
[1] = locus YAL021C, strain ccr4, hits give low values
[2] = locus YAL026C, strain drs2, hits give low values
[3] = locus YAL030W, strain snc1, hits give low values
[4] = locus YBL061C, strain skt5, hits give low values
[5] = locus YBR009C, strain hhf1, hits give low values
[6] = locus YBR023C, strain chs3, hits give low values
[7] = locus YBR171W, strain sec66, hits give low values
[8] = locus YBR231C, strain swc5, hits give low values
[9] = locus YBR279W, strain paf1, hits give low values
[10] = locus YCL011C, strain gbp2, hits give low values
[11] = locus YCL016C, strain dcc1, hits give low values
[12] = locus YCL069W, strain vba3, hits give low values
[13] = locus YCR088W, strain abp1, hits give low values
[14] = locus YDL005C, strain med2, hits give low values
[15] = locus YDL040C, strain nat1, hits give low values
[16] = locus YDR001C, strain nth1, hits give low values
[17] = locus YDR069C, strain doa4, hits give low values
[18] = locus YDR137W, strain rgp1, hits give low values
[19] = locus YDR159W, strain sac3, hits give low values
[20] = locus YDR297W, strain sur2, hits give low values
[21] = locus YDR334W, strain swr1, hits give low values
[22] = locus YDR335W, strain msn5, hits give low values
[23] = locus YDR392W, strain spt3, hits give low values
[24] = locus YEL003W, strain gim4, hits give low values
[25] = locus YEL037C, strain rad23, hits give low values
[26] = locus YEL061C, strain CIN8 (second series), hits give low values
[27] = locus YER015W, strain faa2, hits give low values
[28] = locus YER016W, strain bim1, hits give low values
[29] = locus YER111C, strain swi4, hits give low values
[30] = locus YER155C, strain BEM2 (second series), hits give low values
[31] = locus YFR010W, strain ubp6, hits give low values
[32] = locus YGL167C, strain pmr1, hits give low values
[33] = locus YGL173C, strain kem1, hits give low values
[34] = locus YGL227W, strain vid30, hits give low values
[35] = locus YGL240W, strain doc1, hits give low values
[36] = locus YGL253W, strain hxk2, hits give low values
[37] = locus YHR013C, strain ard1, hits give low values
[38] = locus YHR027C, strain rpn1, hits give low values
[39] = locus YHR142W, strain chs7, hits give low values
[40] = locus YJL092W, strain hpr5, hits give low values
[41] = locus YJL095W, strain BCK1 (second series), hits give low values
[42] = locus YJL115W, strain asf1, hits give low values
[43] = locus YJL129C, strain trk1, hits give low values
[44] = locus YJL154C, strain vps35, hits give low values
[45] = locus YJL164C, strain tpk1, hits give low values
[46] = locus YJL166W, strain qcr8, hits give low values
[47] = locus YKL160W, strain elf1, hits give low values
[48] = locus YKR026C, strain gcn3, hits give low values
[49] = locus YKR091W, strain srl3, hits give low values
[50] = locus YLL001W, strain dnm1, hits give low values
[51] = locus YLL026W, hits give low values
[52] = locus YLL041C, strain sdh2, hits give low values
[53] = locus YLR027C, strain aat2, hits give low values
[54] = locus YLR221C, strain rsa3, hits give low values
[55] = locus YLR258W, strain gsy2, hits give low values
[56] = locus YLR262C, strain YPT6 (second series), hits give low values
[57] = locus YLR320W, strain mms22, hits give low values
[58] = locus YLR342W, strain FKS1, hits give low values
[59] = locus YLR357W, strain rsc2, hits give low values
[60] = locus YLR370C, strain arc18, hits give low values
[61] = locus YLR384C, strain iki3, hits give low values
[62] = locus YML120C, strain ndi1, hits give low values
[63] = locus YMR058W, strain fet3, hits give low values
[64] = locus YMR125W, strain sto1, hits give low values
[65] = locus YMR129W, hits give low values
[66] = locus YMR205C, strain PFK2, hits give low values
[67] = locus YMR231W, strain pep5, hits give low values
[68] = locus YNL071W, strain lat1, hits give low values
[69] = locus YNL209W, strain ssb2, hits give low values
[70] = locus YNL248C, strain rpa49, hits give low values
[71] = locus YNL322C, strain KRE1 (second series), hits give low values
[72] = locus YNR049C, strain mso1, hits give low values
[73] = locus YOR001W, strain rrp6, hits give low values
[74] = locus YOR070C, strain gyp1, hits give low values
[75] = locus YOR080W, strain dia2, hits give low values
[76] = locus YOR083W, strain WHI5, hits give low values
[77] = locus YOR106W, strain vam3, hits give low values
[78] = locus YOR265W, strain rbl2, hits give low values
[79] = locus YOR270C, strain vph1, hits give low values
[80] = locus YOR290C, strain snf2, hits give low values
[81] = locus YPL051W, strain arl3, hits give low values
[82] = locus YPL078C, strain atp4, hits give low values
[83] = locus YPL106C, strain sse1, hits give low values
[84] = locus YPL240C, strain hsp82, hits give low values

Measured: normalized growth

O=C1C=C2C=C[C@@H]3C[C@@]2(O1)[C@H]1CCCCN31
inactive: [1] 1.02 | [2] 1.01 | [3] 0.993 | [4] 1.01 | [5] 0.938 | [6] 1.01 | [7] 0.99 | [8] 0.977 | [9] 1.01 | [10] 1.01 | [11] 1.04 | [12] 0.974 | [13] 0.985 | [14] 0.998 | [15] 0.997 | [16] 0.992 | [17] 0.996 | [18] 0.965 | [19] 0.93 | locus YDR195W, strain ref2 0.973 | [20] 0.994 | [21] 0.956 | [22] 1.01 | [23] 0.973 | [24] 0.95 | [25] 0.982 | [26] 0.976 | [27] 1.01 | [28] 1.03 | [29] 1 | [30] 0.986 | [31] 0.96 | [32] 0.978 | [33] 0.977 | [34] 0.985 | [35] 0.989 | [36] 1.01 | [37] 1.01 | [38] 0.979 | locus YHR030C, strain SLT2, hits give low values 1.06 | locus YHR079C, strain IRE1, hits give low values 1.05 | [39] 1.01 | [40] 0.993 | [41] 1 | locus YJL095W, strain BCK1, hits give low values 1 | [42] 0.993 | [43] 1.01 | [44] 0.986 | [45] 0.969 | [46] 0.961 | locus YJL187C, strain SWE1, hits give low values 0.984 | locus YJR066W, strain TOR1, hits give low values 1 | [47] 1.05 | [48] 0.976 | [49] 0.992 | [50] 0.974 | [51] 0.996 | [52] 1 | [53] 1 | locus YLR113W, strain HOG1, hits give low values 1.03 | [54] 0.966 | [55] 1.01 | [56] 0.927 | [57] 0.926 | [58] 1 | [59] 0.986 | [60] 1.01 | [61] 0.991 | [62] 0.956 | [63] 0.981 | [64] 1 | [65] 0.986 | [66] 0.997 | [67] 0.994 | [68] 0.98 | locus YNL183C, strain NPR1, hits give low values 0.973 | [69] 1 | [70] 1.04 | [71] 1 | [72] 1.01 | [73] 0.94 | [74] 0.991 | [75] 0.994 | [76] 0.982 | [77] 1.01 | locus YOR231W, strain MKK1, hits give low values 1.02 | [78] 0.989 | [79] 1 | [80] 1.05 | [81] 1.05 | [82] 1.04 | [83] 1.02 | [84] 0.994 | locus YPL256C, strain CLN2, hits give low values 1.03

CC(C)C(NC(=O)C(Cc1ccc(O)cc1)NC(=O)C(NC(=O)C(F)(F)F)C(C)C)C(=O)O (stereo not drawn) (Tfa-Val-Tyr-Val-OH; configuration not given here)
inactive: [1] 0.997 | [2] 1 | [3] 0.985 | [4] 0.984 | [5] 1.02 | [6] 0.983 | [7] 0.976 | [8] 1 | [9] 0.996 | [10] 1 | [11] 0.98 | [12] 1 | [13] 0.988 | [14] 0.998 | [15] 0.976 | [16] 0.997 | [17] 0.984 | [18] 0.968 | [19] 0.979 | locus YDR195W, strain ref2 0.995 | [20] 0.985 | [21] 1.01 | [22] 0.994 | [23] 0.935 | [24] 0.996 | [25] 0.99 | [26] 1.01 | [27] 0.999 | [28] 0.976 | [29] 0.972 | [30] 0.983 | [31] 0.997 | [32] 0.985 | [33] 0.991 | [34] 0.988 | [35] 0.998 | [36] 0.982 | [37] 0.94 | [38] 0.988 | [39] 0.995 | [40] 0.995 | [41] 0.975 | [42] 0.986 | [43] 0.995 | [44] 0.98 | [45] 0.989 | [46] 1.02 | [47] 1 | [48] 0.989 | [49] 0.983 | [50] 1 | [51] 1 | [52] 1 | [53] 0.991 | [54] 1 | [55] 0.995 | [56] 0.969 | [57] 0.993 | [58] 0.996 | [59] 0.951 | [60] 0.992 | [61] 1 | [62] 0.98 | [63] 0.982 | [64] 0.978 | [65] 0.998 | [66] 0.998 | [67] 0.997 | [68] 0.987 | [69] 1 | [70] 0.963 | [71] 0.971 | [72] 1 | [73] 1 | [74] 0.995 | [75] 0.984 | [76] 0.94 | [77] 1 | [78] 0.998 | [79] 0.963 | [80] 0.985 | [81] 0.986 | [82] 0.987 | [83] 0.954 | [84] 0.981
